Exocytosis inh: blocks lytic granule exocytosis | AID 651702 | TALL-104 LAMP-1 surface exposure, flow cytometry; cells stimulated with thapsigargin and PMA | 360,000 tested, 0.66% active | inhibition, % at 10 µM;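 active means inhibition above about 55%, limit read from the data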
GRK2 aptamer HTS: inhibitors of human GRK2 displacing RNA aptamer | P25098 | bead flow cytometry, FAM-aptamer displacement from GRK2 | inhibition of aptamer binding, % at 10 µM | 330,000 tested, 0.59% active | AID 488847;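 active means inhibition of aptamer binding above 40%, roughly 3 SD of noise, on plates passing a quality check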;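 further: median bead fluorescence of bound FAM aptamer so fluorescent compounds give negative values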
NadD block: inhibitors of Staphylococcus aureus NadD; purified NadD enzyme, colorimetric absorbance read-out; inhibition, % at 20 µM; 360,000 tested, 0.78% active; in the data active means inhibition above about 26%
B2AR ag: agonists of human beta-2 adrenergic receptor inducing internalization | P07550 | Am2.2-beta2AR cells, FAP receptor internalization, flow cytometry | response, % (test concentration not listed) | 340,000 tested, 0.43% active;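 active means response above a set limit, near 3 SD of response in nonfluorescent compounds, cut at about 42% in these data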
PP1 counter: blocks human PP1-alpha phosphatase, a PP5 counter-screen. P62136. purified PP1alpha, OMFP fluorescence. inhibition, % at 6.7 µM. 320,000 tested, 0.9% active;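 active means inhibition above the mean inhibition of all tested compounds plus 3 SD, computed separately for each screening campaign, cut at about 15% in these data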
Target sequence (P62136 whole entry, looked up): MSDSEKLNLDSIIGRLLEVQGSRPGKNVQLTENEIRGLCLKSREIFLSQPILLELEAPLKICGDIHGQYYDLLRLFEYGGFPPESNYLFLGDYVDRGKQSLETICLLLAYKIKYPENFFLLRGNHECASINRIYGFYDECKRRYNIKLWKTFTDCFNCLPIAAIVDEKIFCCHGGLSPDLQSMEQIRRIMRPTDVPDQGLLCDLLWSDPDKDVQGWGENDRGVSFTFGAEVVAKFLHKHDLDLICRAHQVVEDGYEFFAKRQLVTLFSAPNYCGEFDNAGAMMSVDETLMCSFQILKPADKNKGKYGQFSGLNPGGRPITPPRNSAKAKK
NadD inh conf: NadD (S. aureus) inhibition, single concentration confirmation | inhibition, % at 20 µM | shares compounds with NadD block | purified S. aureus NadD, colorimetric enzyme assay | 2,000 tested, 13% active; in the data active means inhibition mostly above about 42%, no sharp cut-off; inactive means mostly below about 42%
Active calls of the source: *; . = no result shown. Hits are enriched below; roughly 2.9% of the tested compounds scored in any of these assays.

SMILES | Exocytosis inh | GRK2 aptamer HTS | NadD block | B2AR ag | PP1 counter | NadD inh conf
CCCCCCN1CCN(C2CN(Cc3ccc(F)cc3)S(=O)(=O)C2)CC1 (centres undefined) | 2.0 | . | -8.9 | . | . | .
Oc1ccc(C[C@H]2CNC(=S)N2CC2CCCN2C[C@H](Cc2ccc(O)cc2)N2C[C@H](Cc3ccc(O)cc3)N(CC3CCCCCC3)C2=S)cc1 (some centres undefined) | 17.5 | . | 55.4* | 25.7 | . | 40.8
CC(C)(C)OC(=O)NCc1ccc(NC(=O)c2nc[nH]c2C(=O)NCCN(CCNC(=O)c2[nH]cnc2C(=O)Nc2ccc(CNC(=O)OC(C)(C)C)cc2)CCNC(=O)c2[nH]cnc2C(=O)Nc2ccc(CNC(=O)OC(C)(C)C)cc2)cc1 | -4.6 | 3.0 | 42.7* | -4.7 | . | 12.4
COc1ccc(NCC(=O)N/N=C2\CCc3ccccc32)cc1 | 13.9 | 2.0 | 30.5* | 19.8 | 2.9 | 7.3
NS(=O)(=O)c1ccc(NC(=S)NNC(=O)c2ccc(Br)o2)cc1 | -1.9 | 3.0 | -2.9 | 1.3 | -2.3 | .
Cc1cc2nc(-c3ccc(SCC(=O)N4CCc5ccccc54)nc3)[nH]c2cc1C | 0.2 | 2.0 | 33.0* | 4.5 | -0.8 | 3.8
Cc1oc2c(cc(NS(=O)(=O)c3ccc4c5c(cccc35)C(=O)N4)c3ccccc32)c1C(=O)OC(C)C | -1.3 | 2.0 | 30.5* | -1.2 | 1.0 | 36.7*
O=S(=O)(c1ccc2c(c1)C(=NO)c1cc(S(=O)(=O)N3CCCCC3)ccc1-2)N1CCCCC1 | 42.0 | 1.0 | 33.9* | 30.5 | 0.6 | 7.5
C[C@H](CO)N1C[C@H](C)[C@@H](CN(C)CC2CCCCC2)Oc2c(NC(=O)Cc3ccccc3)cccc2C1=O | 4.4 | 0.0 | -6.1 | -1.4 | . | .
NC(=O)[C@H]1CC2(CC(c3cccc(NC(=O)COc4ccc(Cl)cc4)c3)=NO2)CN1C(=O)c1ccc(Cl)cc1 (some centres undefined) | -2.6 | 4.0 | 39.7* | 24.7 | 3.3 | 28.1
Cc1nn(-c2ccccc2)c2sc(C(=O)NNC(=O)COc3cccc4ccccc34)cc12 | 6.8 | 2.0 | 17.8 | -0.3 | 9.3 | .
O=C1CCCC2=C1C(c1ccco1)Nc1ccc(C(=O)c3ccccc3)cc1N2 (centres undefined) | -1.2 | 4.0 | 35.3* | -3.2 | 1.7 | 2.0
Cc1ccc(CNC(=O)c2ccc(N3CCC4(CC3)CC(c3ccccc3)=NO4)c(NC(=O)c3ccc(Cl)c([N+](=O)[O-])c3)c2)cc1 | 0.1 | 0.0 | 36.4* | 1.5 | 15.4* | -3.5
COc1ccc(NC(=O)C2(C)Cc3c(-c4cccc(C(N)=O)c4)ccnc3O2)cn1 (centres undefined) | 0.4 | . | -2.2 | . | . | .
Oc1ccc(C[C@H]2CNC(=S)N2CC2CCCN2C[C@H](Cc2ccc(O)cc2)N2C[C@H](Cc3ccccc3)N(CC3CCCCCC3)C2=S)cc1 (some centres undefined) | -0.1 | . | 44.6* | 20.1 | . | 31.3
O=C(Nc1ccc([N+](=O)[O-])cc1)c1ccc(S(=O)(=O)N2CCCC2)cc1 | -10.2 | 1.0 | 0.4 | 9.8 | -2.0 | .
COc1ccc(-c2csc(NC(=O)CSc3nc(C)nc4sc(C(=O)O)c(C)c34)n2)cc1 | 6.8 | 1.0 | 30.2* | 13.6 | 3.4 | 22.4
COCCn1c(C)cc(C2=NNC(=Nc3ccccc3)SC2)c1C | -3.6 | 0.0 | 35.7* | -4.1 | 8.9 | 3.6
CC1(C)CC(=O)C2=C(C1)c1c(ccc3ccccc13)NC2c1ccc(Br)o1 (centres undefined) | -2.8 | 3.0 | 37.2* | 5.3 | 3.5 | 36.8
O=[N+]([O-])c1ccc(Cl)c(S(=O)(=O)/N=C(/c2ccccc2)N2CCOCC2)c1 | -0.4 | 0.0 | 3.7 | -7.0 | 1.0 | .
O=C(Nc1cccc(S(=O)(=O)N2CCCCC2)c1)c1c2c(nc3ccccc13)CCN(Cc1ccccc1)C2 | -1.0 | 0.0 | 30.0* | 10.2 | 12.5 | -5.0
CC1(C)CC(=O)C(C=NCC2CCN(C(=O)Cc3ccccc3)CC2)=C(O)C1 | 1.5 | 3.0 | 35.9* | 0.6 | -0.7 | 3.9
CC(C)(C)OC(=O)NCc1ccc(NC(=O)c2nc[nH]c2C(=O)NCCCCCCNC(=O)c2[nH]cnc2C(=O)Nc2ccc(CNC(=O)OC(C)(C)C)cc2)cc1 | 5.9 | 3.0 | 39.5* | 6.1 | . | 13.8
Cc1ccc(NC(=O)CSc2nnc(CSc3nc(C)cc(C)n3)n2Cc2ccco2)c(C)c1 | 2.1 | 0.0 | 3.0 | -7.9 | 0.4 | .
O=C(O)C1=CC[C@@H](c2ccc(Cl)cc2)N(S(=O)(=O)c2ccc(Cl)cc2)[C@H]1c1ccccc1 | -2.8 | 0.0 | -6.4 | 10.8 | 10.8 | .
SMILES | Exocytosis inh | GRK2 aptamer HTS | NadD block | B2AR ag | PP1 counter | NadD inh conf
CC(C)c1cccc(-c2ccc3c(c2)S(=O)(=O)c2cccc(C(=O)NCc4ccco4)c2C3=O)c1 | -0.8 | 4.0 | 33.8* | 5.3 | . | 41.7
CC1(C)Cc2c(C#N)c(N3CCN(C(=O)c4ccccc4Cl)CC3)nc(-c3ccco3)c2CS1 | -0.7 | 1.0 | 34.3* | 1.6 | 17.4* | 1.0
CCn1c(=S)sc2c(=O)n(CC(=O)Nc3ccccc3)c(C)nc21 | 9.1 | 9.0 | -8.3 | -2.1 | -3.2 | .
CC1CC(NC(=O)c2c(O)nc3sccn3c2=O)CC(C)(C)C1 (centres undefined) | -10.4 | 0.0 | 34.9* | 3.7 | 11.8 | 24.4
CCc1nnc(NC(=O)c2cc(S(=O)(=O)N3CCN(c4ccccc4)CC3)ccc2Cl)s1 | -1.4 | 5.0 | 31.1* | 6.5 | -0.2 | 29.2
O=C(CCS(=O)(=O)c1cccc2nsnc12)NC1CCCCC1 | 3.0 | 4.0 | -3.6 | 5.5 | -6.7 | .
COc1ccccc1NC(=O)c1cc2c(CO)cnc(C)c2oc1=Nc1cc(OC)c(OC)c(OC)c1 | 14.3 | 0.0 | -1.0 | 32.1 | -4.8 | .
Cc1ccc(S(=O)(=O)/C(C#N)=C/c2c(N3CCN(Cc4ccccc4)CC3)nc3ccccn3c2=O)cc1 | -1.4 | 0.0 | 47.3* | -8.2 | 9.5 | 12.6
CCOc1cccc(N2C(=O)CC(NCc3ccc(S(N)(=O)=O)cc3)C2=O)c1 (centres undefined) | -0.7 | 0.0 | 1.3 | -0.1 | -1.7 | .
Cc1ccc(C(C)C)c(OCCCNCc2cccnc2)c1 | 1.1 | 0.0 | -5.7 | 2.3 | 2.4 | .
COc1ccc(COc2cc(-c3cccc(OC)c3)nc3ccc(NC(=O)c4ccccc4)cc23)cc1 | -0.2 | 1.0 | 32.1* | 5.0 | -1.3 | 9.2
COc1ccccc1OCc1nnc(SCC(=O)N2CCCC2)o1 | -12.8 | 3.0 | 0.8 | -1.0 | 0.7 | .
Oc1ccc(C[C@@H](CN2CCCC2CN2C(=S)NC[C@@H]2Cc2ccccc2)N2C[C@H](Cc3ccccc3)N(CC3CCCCC3)C2=S)cc1 (some centres undefined) | 4.1 | . | 43.9* | . | . | 12.6
COc1cc2oc(=O)cc(CN3CCN(c4ccc(Cl)c(Cl)c4)CC3)c2cc1Cl | 0.0 | . | 38.9* | . | . | 13.1
COC(=O)c1cc(CNC(=O)c2ccc(N3CCCC3)c([N+](=O)[O-])c2)ccc1OC | -0.7 | 0.0 | 7.8 | 4.5 | -2.6 | .
CC[C@H]1C(=O)[C@@H](Cc2ccccc2)[C@@H]2CCN3C(=O)CCC[C@H]1[C@H]23 | 17.8 | . | -3.5 | -0.8 | . | .
Cc1onc(-c2ccccc2)c1C(=O)N(CC(C)C)c1c(N)n(CC(C)C)c(=O)[nH]c1=O | 5.1 | 1.0 | 1.7 | -1.2 | -0.8 | .
Cc1ccc(Nc2nc(Nc3ccc(C)cc3)nc(SC3=NCCS3)n2)cc1 | 6.9 | 4.0 | 30.5* | -4.8 | 1.5 | 51.2*
COCCNC(=O)C(c1ccc(C)o1)N(Cc1ccc(F)cc1)C(=O)Cn1nnc2ccccc21 (centres undefined) | -1.4 | 0.0 | 3.8 | 0.2 | -1.7 | .
COC(=O)Cn1c(=NC(=O)c2nc3ccccc3s2)sc2cc(S(C)(=O)=O)ccc21 | . | 0.0 | . | . | 0.4 | .
Cn1c(=O)[nH]c(=O)c2c1[nH]c(=S)n2CCCc1ccccc1 | 1.8 | . | 32.4* | -1.5 | . | 21.2

Screening results deposited in PubChem by several laboratories.
